What follows are sequences tested on PPARa:RXRa (NR concentration 270 nM, RXRa partner concentration 90 nM) (assay: PBM binding z-score (relative to random genomic background probes); higher = stronger binding; sequences stand for … in GC…GCGATTGACAGCGTAGAATGAAGG).
Outline: (§1)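 Regression normalization was applied to scanned fluorescence from custom Agilent 4×180K protein-binding microarrays. Before scanning, arrays were incubated 1 h with ligand-free nuclear receptor dimers, and binding was detected with antibodies against each partner (one per run). Binding z-scores use the random background probes as reference.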
For TTACCAGGGTGAAGGTCGTTGATCCCTCTGTAGA, the PBM binding z-score was 3.62. TCATATAGGTAAACTGGTGAAAGTCCGTAAGTTA was tested, and the PBM binding z-score was 1.05. Sequence TCTATTAGTTCATTAGGGCAACCGAAACAGCGGA has a PBM binding z-score of 2.47. Sequence TCTTGTAGATCAACGGTTAAGAAAGCCGAAGCCT has a PBM binding z-score of 1.14. With TCTAGTTAGTCAAAGGTCACACACTCGAAATGCG the PBM binding z-score was 5.98. ATCTCTATGTAACCAAGTTCAGTGAATGCCGAAC was tested, and the PBM binding z-score was 0.351. TGAATGAGGTTATAAGATCACGGAACGTTGCAAA was tested, and the PBM binding z-score was 3.21. CGTCAAAGTTCGAGGTAACGTAACAGAAAGCAGC was tested, and the PBM binding z-score was 1.74. CAAACTAGGCCAAAGGTCAAAGTCGAGCCAACCA showed a PBM binding z-score of 7.88. GCATATAGGTAATAGAAGGTGAAAGTCCGATTGT gave a PBM binding z-score of 1.78. TCTTGTAGATCAGCAGGTTAAGAAGGCTGGCCAA showed a PBM binding z-score of 0.674. GCTGCTAGGTCAACTGATCGTCAGCTAAAGCTCG was tested, and the PBM binding z-score was 3.62. TTACCAAGGGGAAGGTCGTTGATCCCTCTGTAGA showed a PBM binding z-score of 1.38. In the case of CTCGAAAGGTTGGTTGAGGTGAGTATACGGATAA, the PBM binding z-score is reported as 0.843. Sequence TCTTGTAGATAAATAGAGGTTAAGAAAGTGCGCT has a PBM binding z-score of 1.73. With GCTCGGAGGATAAGGTCAGAGCTTTGTCCGTAGA the PBM binding z-score was 2.62. TCATATCGGTAAAGGTGAAAGTCGAACGATATGA showed a PBM binding z-score of 2.77. Sequence CGTCCAAGGTCAACGGTCAGTGAAGAGATGACGG has a PBM binding z-score of 6.03. GCTATTAGTTGATAGGGCAACCGAATGATTCTCG gave a PBM binding z-score of 0.29. GATACAGGGTCAAGGCCGGAGTACGCGTATTGAT gave a PBM binding z-score of 5.66. CGAACTAGGTCATTGACACGACAGTGAATAGTAA gave a PBM binding z-score of 4.67. For CCTACTGTGCCAAAGGTCATTGATTCCAATGCTC, the PBM binding z-score was 6.17. For TCTCGGAGTACACGAAAGGTCAGAGCTCGACATC, the PBM binding z-score was 3.55. In the case of CCAGACAGGTGAAAGGGAACTCAGTCTGGTACGC, the PBM binding z-score is reported as 1.63. For ATCTAAAGGTCGTGAGGTGAGTATACAGAAAGGC, the PBM binding z-score was 5.2. CCGACTGCGGCAAAGGTTACCATACTCAGTACGA gave a PBM binding z-score of 2.59. Work on TCTTGTAGCTCAGCAGGTTAAGAAAGCTGGCCAA yielded a PBM binding z-score of 0.495. CCTACTGGGCGAAAGGTCATTGATTCCAATGCTC gave a PBM binding z-score of 5.92. For ATTGAAAGGTCGTGAGGTGAGTATACAGAAAGGC, the PBM binding z-score was 5.38. For CTAGACAGGTGAGAAGGTAACTCAGCCTCGATTA, the PBM binding z-score was 0.677. Sequence AGTCAAAGTTCACTAGGTGACGTAAGATTCAGCT has a PBM binding z-score of 5.06. For TCTTGTAGATCAAGCAGGTTAAGCAAGCCTGAGT, the PBM binding z-score was 0.618. GCTAGCAGGCCATTTGGTTCACTCAATGACGGGC gave a PBM binding z-score of -0.204. Work on CCTAGCAGGCCAAGCTGGGTCACTCAAGGCTTGA yielded a PBM binding z-score of 1.82. With GCAGAGAGGTGAAACGCAGGTAACTCAGGGTGGC the PBM binding z-score was 2.86. Sequence TCTTGTAGATTAAGCAGGTTAAGAAAGCCTGAGT has a PBM binding z-score of 0.868. Work on CCTGGTAGGTCAATGGTCAGCTAAAGCAGCTCGC yielded a PBM binding z-score of 3.77. GCAGACAGGTGAAACGCACGTAACTCAGGGTGGC gave a PBM binding z-score of 0.511. Sequence TCTAGAAGGCCAGAGGGTCACTCAAGAGGTACGG has a PBM binding z-score of 2.5. Work on GGAGACAGGTGAAACGCAGGTAACTCAGGGTGGC yielded a PBM binding z-score of 1.03.

What follows are sequences tested on PPARg:RXRa (NR concentration 180 nM, RXRa partner concentration 90 nM) in the same assay as above.
Outline: as §1
TTACCAGGGTGAAGGTCGTTGATCCCTCTGTAGA gave a PBM binding z-score of 6.75. Sequence TCATATAGGTAAACTGGTGAAAGTCCGTAAGTTA has a PBM binding z-score of 0.842. TCTATTAGTTCATTAGGGCAACCGAAACAGCGGA gave a PBM binding z-score of 1.21. For TCTTGTAGATCAACGGTTAAGAAAGCCGAAGCCT, the PBM binding z-score was 0.464. TCTAGTTAGTCAAAGGTCACACACTCGAAATGCG was tested, and the PBM binding z-score was 8. ATCTCTATGTAACCAAGTTCAGTGAATGCCGAAC gave a PBM binding z-score of 0.288. Sequence TGAATGAGGTTATAAGATCACGGAACGTTGCAAA has a PBM binding z-score of 2.15. CGTCAAAGTTCGAGGTAACGTAACAGAAAGCAGC was tested, and the PBM binding z-score was 1.36. With CAAACTAGGCCAAAGGTCAAAGTCGAGCCAACCA the PBM binding z-score was 12.3. GCATATAGGTAATAGAAGGTGAAAGTCCGATTGT gave a PBM binding z-score of 1.24. In the case of TCTTGTAGATCAGCAGGTTAAGAAGGCTGGCCAA, the PBM binding z-score is reported as -0.387. In the case of GCTGCTAGGTCAACTGATCGTCAGCTAAAGCTCG, the PBM binding z-score is reported as 2.54. In the case of TTACCAAGGGGAAGGTCGTTGATCCCTCTGTAGA, the PBM binding z-score is reported as 0.79. CTCGAAAGGTTGGTTGAGGTGAGTATACGGATAA gave a PBM binding z-score of -0.0296. TCTTGTAGATAAATAGAGGTTAAGAAAGTGCGCT gave a PBM binding z-score of 0.624. In the case of GCTCGGAGGATAAGGTCAGAGCTTTGTCCGTAGA, the PBM binding z-score is reported as 0.136. TCATATCGGTAAAGGTGAAAGTCGAACGATATGA gave a PBM binding z-score of 1.89. Work on CGTCCAAGGTCAACGGTCAGTGAAGAGATGACGG yielded a PBM binding z-score of 6.01. Sequence GCTATTAGTTGATAGGGCAACCGAATGATTCTCG has a PBM binding z-score of 0.713. Sequence GATACAGGGTCAAGGCCGGAGTACGCGTATTGAT has a PBM binding z-score of 5.78. For CGAACTAGGTCATTGACACGACAGTGAATAGTAA, the PBM binding z-score was 7.57. With CCTACTGTGCCAAAGGTCATTGATTCCAATGCTC the PBM binding z-score was 11.4. With TCTCGGAGTACACGAAAGGTCAGAGCTCGACATC the PBM binding z-score was 1.78. With CCAGACAGGTGAAAGGGAACTCAGTCTGGTACGC the PBM binding z-score was 2.51. In the case of ATCTAAAGGTCGTGAGGTGAGTATACAGAAAGGC, the PBM binding z-score is reported as 4.73. In the case of CCGACTGCGGCAAAGGTTACCATACTCAGTACGA, the PBM binding z-score is reported as 2.8. Sequence TCTTGTAGCTCAGCAGGTTAAGAAAGCTGGCCAA has a PBM binding z-score of -0.935. With CCTACTGGGCGAAAGGTCATTGATTCCAATGCTC the PBM binding z-score was 11. ATTGAAAGGTCGTGAGGTGAGTATACAGAAAGGC was tested, and the PBM binding z-score was 4.88. CTAGACAGGTGAGAAGGTAACTCAGCCTCGATTA showed a PBM binding z-score of 0.508. AGTCAAAGTTCACTAGGTGACGTAAGATTCAGCT was tested, and the PBM binding z-score was 7.82. Work on TCTTGTAGATCAAGCAGGTTAAGCAAGCCTGAGT yielded a PBM binding z-score of -0.429. Sequence GCTAGCAGGCCATTTGGTTCACTCAATGACGGGC has a PBM binding z-score of 0.226. In the case of CCTAGCAGGCCAAGCTGGGTCACTCAAGGCTTGA, the PBM binding z-score is reported as -0.199. In the case of GCAGAGAGGTGAAACGCAGGTAACTCAGGGTGGC, the PBM binding z-score is reported as 1.21. TCTTGTAGATTAAGCAGGTTAAGAAAGCCTGAGT showed a PBM binding z-score of -0.488. For CCTGGTAGGTCAATGGTCAGCTAAAGCAGCTCGC, the PBM binding z-score was 6.52. With GCAGACAGGTGAAACGCACGTAACTCAGGGTGGC the PBM binding z-score was 0.771. For TCTAGAAGGCCAGAGGGTCACTCAAGAGGTACGG, the PBM binding z-score was 1.33. Sequence GGAGACAGGTGAAACGCAGGTAACTCAGGGTGGC has a PBM binding z-score of 0.617.

— the supplement of paper PMC6555819
